The list is not random: actives were taken first. Their share in the collection is about 12%.
NS1 inh – influenza NS1 inhibition | 270,000 compounds, 0.4% hits | Potency, µM (titrated, usually from 46.1 µM), without a hit: top-dose activity, positive = more growth | AID 2326; calls by dose curve; further: potency means the concentration at half of the fitted maximal effect; actives are rising curves; nearly all actives have a fitted effect of over 50% in size
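Compounds were scored for reversing the slow growth caused by influenza A NS1 in S. cerevisiae, measured by optical density at 600 nm. Assay medium contained 2% galactose at pH 6.0; NS1-free yeast of the same strain were the positive control.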
SARS PLP yeast – SARS-CoV PLP inhibition in yeast; S. cerevisiae expressing SARS-CoV PLpro, growth rescue; Potency, µM (top dose mostly 32.9 µM), without a hit: at the top dose activity, positive = growth rescue, hits mostly activators; 330,000 compounds, 0.19% hits; calls by dose curve; further: potency means the concentration at half of the fitted maximal effect; 0% is about no effect; nearly all actives have a fitted effect of over 55% in size
Pf growth 48h – P. falciparum growth inhibition at 48 hours (one generation). P. falciparum luciferase growth in erythrocytes, 48 h. Potency, µM (doses to about 28.7 µM), for inactives: top-dose activity change, negative = inhibition, most hits filed as inhibitors. 310,000 compounds, 5.9% hits. AID 504832; further: potency means the concentration at half of the fitted maximal effect; on the % scale 0 is the no-effect control and ±100 the full control effect
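Firefly luciferase activity from engineered P. falciparum reports growth; inhibitors lower the luminescent signal. Cultures contained 2% hematocrit erythrocytes at 0.1% final parasitemia.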
HCV inhibitor – inhibitors of hepatitis C virus infection | Huh7.5.1 HCVcc-Cre infection, luciferase reporter, 44 h | Potency, µM (highest dose often 41.8 µM), inactives show top-dose activity change, negative = inhibition, actives largely listed as inhibitors | 340,000 compounds, 3.4% hits; further: potency means the concentration at half of the fitted maximal effect; on the % scale 0 is the no-effect control and ±100 the full control effect
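Whole-lifecycle infectious HCVcc-Cre system; cells 1,000/well, compound then virus (~0.5 moi) added 4 h after plating, 44 h culture. Luciferase read 15 sec following 15 min substrate incubation, room temp.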
Pf growth 96h – P. falciparum growth inhibition at 96 hour, primary screen for plastid delayed-death inhibitors; P. falciparum luciferase reporter growth, 96 h; Potency, µM (titrated, usually from 28.7 µM), inactives show at the top dose activity change, negative = inhibition, usual class: inhibitors; 320,000 compounds, 6.9% hits; further: potency means the concentration at half of the fitted maximal effect; on the % scale 0 is the no-effect control and ±100 the full control effect
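Compounds incubated with erythrocytes infected by luciferase-expressing P. falciparum (2% hematocrit, 0.05% parasitemia final) for 96 hours, 37 C in 5% CO2. Growth inhibition scored as decreased luciferase luminescence.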
AMA1-RON2 inh – AMA1-RON2 (P. falciparum) interaction inhibition; 360,000 compounds, 0.2% hits; AlphaScreen AMA1-biotinylated RON2 peptide binding; AID 720542; Potency, µM (top dose mostly 58.2 µM), for the others: at the highest dose activity change, negative = inhibition, most hits filed as inhibitors;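 further: potency means the concentration at half of the fitted maximal effect; 0% = vehicle wells and -100% = peptide control; nearly all actives have a fitted effect of over 45% in size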
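AMA1 (3D7) with his tag at 25 nM final met compounds first, then biotinylated RON2 peptide at 25 nM; detection used donor plus acceptor beads, 10 µg/mL apiece, read by AlphaScreen after 30 min at room temperature.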
Flu NS1 inh – validation of influenza NS1 protein function inhibitors; 1,400 tested, under 10 active; influenza NS1 function cell assay, 15-point titration; shares compounds with NS1 inh; activity change, negative = inhibition, % at 32.9 µM; AID 492980; calls by dose curve; further: 0% is about no effect
Active calls of the source: *; ? = inconclusive; nt = no result given; [ ] = another dose, or the depositor's remark. Unless noted, the call rests on the fitted dose curve; in most records, active means well fitted curve in the direction sought with a large enough effect; inconclusive means small, poorly fitted or top-dose-only effect, or another doubt; inactive means no such curve, though single readings can be large; an effect the other way counts as inactive or inconclusive.

SMILES | NS1 inh | SARS PLP yeast | Pf growth 48h | HCV inhibitor | Pf growth 96h | AMA1-RON2 inh | Flu NS1 inh
O=C(O)C(Cc1ccc(Cl)cc1)NS(=O)(=O)c1ccc(Cl)cc1 (stereo unspecified) | 4% | 2% | nt | 7% | 26% | -8% | nt
Cc1ccc(C2N(c3ccc(F)cc3)C(=O)C3CCCN32)cc1 (stereo unspecified) | 1.8µM* | 3% | nt | 1% | -5% | -3% | -9
Cc1cc(C)c(C)c(OC(=O)c2sc(Cl)nc2C)c1 | -5% | -6% | -28% | 6% | -19% | 3% | nt
CC[C@@H](C)[C@H]1O[C@]2(CC[C@@H]1C)C[C@@H]1C[C@@H](C/C=C(\C)[C@@H](O[C@H]3C[C@H](OC)[C@@H](O[C@H]4C[C@H](OC)[C@@H](O)[C@H](C)O4)[C@H](C)O3)[C@@H](C)/C=C/C=C3\CO[C@@H]4[C@H](O)C(C)=C[C@@H](C(=O)O1)[C@]34O)O2 | 7.1µM* | nt | nt | nt | nt | nt | -1
C[C@H]1CN([C@@H](C)CO)C(=O)CCCn2cc(nn2)CO[C@@H]1CN(C)C(=O)Nc1ccccc1C(F)(F)F | nt | nt | nt | nt | nt | 3% | nt
Cc1nc2c(c(=O)n1CCC1=CCCCC1)c1nc3ccccc3nc1n2/N=C/c1ccco1 | 10µM* | -14% | 10µM* | ? | 9.3µM* | -20% | -16
COc1cccc(C(=O)Nc2ncc3c(n2)CC(c2ccc(OC)cc2OC)CC3=O)c1 (stereo unspecified) | 10µM* | 6% | ? | ? | 41% | 10% | -24
CC1(C)CC(=O)C(=Cc2cn(-c3ccccc3)nc2-c2ccc(Cl)cc2)C(=O)C1 | -8% | 4% | 9% | ? | ? | -1% | nt
Cc1cccc(NS(=O)(=O)c2cccc(C(=O)Nc3cccc(C(=O)O)c3)c2)c1 | 2.2µM* | -1% | 160% | -5% | 0% | -5% | 31
O=S(=O)(Nc1ncnc2c1oc1ccccc12)c1ccc(Cl)s1 | 1.1µM* | 11% | 51% | 21% | 35% | 10% | -1
C/C(=N\NC(=O)c1cccc(C)c1)c1cccc(NC(=O)c2ccco2)c1 | -20% | -4% | 37% | -7% | 0% | 29% | nt
N#CCCn1cc(C(CC(=O)c2ccc(Br)cc2)C(=O)O)c2ccccc21 (stereo unspecified) | 8.9µM* | 11% | nt | 13% | -23% | 10% | 17
Cc1nn(Cc2ccc(F)cc2)c2sc(C(=O)Nc3ccccc3N3CCOCC3)cc12 | -3% | 13% | 6% | ? | 17% | 13% | nt
CCCn1c(C)nc2c(c1=O)c1nc3ccccc3nc1n2CCC1=CCCCC1 | 2µM* | 5% | ? | -30% | ? | 1% | ?
COc1cc(C=C2C(=O)NC(=O)NC2=O)ccc1OS(=O)(=O)c1ccccc1[N+](=O)[O-] | 15% | -2% | 32% | -16% | ? | -17% | nt
Cc1ccccc1NS(=O)(=O)c1cc(C(=O)N2CCCC2)ccc1Cl | -3% | -3% | -29% | nt | 11% | 0% | nt
CCN1CCN(c2nc3c(c(=O)[nH]c(=O)n3C)n2CCSc2nc3ccccc3s2)CC1 | 9% | ? | nt | -6% | 22% | -2% | nt
O=C(O)c1cccc(CN2C(=O)CSC2=O)c1 | 22µM* | 4% | 32% | 13% | ? | 7% | -9
COc1cc(/C=N/n2c(-c3n[nH]c4c3CCC4)n[nH]c2=S)ccc1O | 5.6µM* | 3% | 7% | 5% | 4% | 103% | ?
CCS(=O)(=O)c1nnnn1-c1ccccc1S(C)(=O)=O | 14µM* | 1% | 9.3µM* | nt | nt | 10% | 5
C=CCNCCOc1c(C)cc(C)cc1Cl | -2% | -1% | -2% | 8% | 1% | 3% | nt
Cc1cc(C)c(OCCNCc2ccccc2)c(C)c1 | -10% | -2% | -16% | -19% | 6% | -1% | nt
C=CCN(C(=O)c1csnn1)C(C(=O)NC1CCCC1)c1ccc(F)cc1 (stereo unspecified) | 2% | 0% | -1% | -6% | ? | 3% | nt
CC(C)CCNC(=O)NC(=O)CSc1nnc2ccccn12 | 4.5µM* | 11% | -5% | 11% | ? | 0% | 2
Cc1ccccc1C(=O)Nc1cccc(C(=O)Nc2ccccc2C(=O)O)c1 | 11µM* | -4% | 4% | 16% | -26% | 1% | 14
SMILES | NS1 inh | SARS PLP yeast | Pf growth 48h | HCV inhibitor | Pf growth 96h | AMA1-RON2 inh | Flu NS1 inh
O=C(/C=N/O)NCCCN1CCOCC1 | ? | 19% | 24% | -17% | ? | 0% | 1
CC(=O)c1ccc2c(c1)C1C(Cl)C(Sc3ccccc3[N+](=O)[O-])CC1C(c1ccccc1[N+](=O)[O-])N2 (stereo unspecified) | 2µM* | 20% | 2.3µM* | 2.2µM* | ? | -8% | 11
Cc1ccc(C(C)C)c(OCc2ccc(C(=O)N/N=C/c3ccc(O)c(O)c3)cc2)c1 | 13µM* | -3% | ? | ? | ? | 20% | 14
O=C(Cc1cc(=O)[nH][nH]1)N/N=C/c1c(Cl)cccc1Cl | 10µM* | 17% | -5% | 10% | ? | 2%[11.6 µM] | ?
O=C(c1cc2nc(-c3ccccc3)cc(C(F)(F)F)n2n1)N1CCOCC1 | 0% | -6% | 19% | ? | nt | -3% | nt
COCC(C)N=C1NN=C(c2c[nH]c3ccccc23)CS1 (stereo unspecified) | ? | 13% | 139% | -7% | 0% | 67% | -2
CCOc1cc(/C=C2\C(=O)N(Cc3ccc(C)cc3)C(C)=C2C(=O)OC)ccc1O | 14µM* | 2% | ? | -1% | 18% | ? | -2
FC(F)Sc1ccc(NC2=NCCCCC2)cc1 | 0% | 0% | 14% | -8% | 30% | 12% | nt
Cc1nc2ccccc2n1Cc1ccccc1 | 2% | 1% | -1% | ? | ? | 10% | nt
COC(=O)c1cc(OC)c(OC)cc1NC(=O)c1ccc(C)cc1 | -2% | 8% | nt | ? | -21% | 36% | nt
O=S(=O)(c1ccc2ccccc2c1)N1CCN(C(=S)Nc2ccc(F)cc2)CC1 | 11µM* | 11% | ? | ? | ? | 8% | -15
CCOC(CNC(=O)CN1C(=O)COc2ccc(S(=O)(=O)N3CCCC3)cc21)OCC | 2% | -2% | 12% | 15% | ? | -1% | nt
CN1CCc2cc(NC(=O)Nc3cccnc3)ccc21 | 25µM* | nt | nt | nt | nt | nt | 0
CCc1ccc(/C=C2\CN(CC)Cc3c2nc2ccccc2c3C(=O)O)cc1 | 3.5µM* | 1% | ? | 16% | ? | 1% | -15
CCc1ccc2oc(-c3cc(N)cc(C)c3O)nc2c1 | 14µM* | -1% | 193% | ? | 29% | 13% | 19
CCOC(=O)C1CCCN(C(=O)c2cn(CC(C)C)c(=O)c3cc(OC)c(OC)cc23)C1 (stereo unspecified) | -3% | 3% | ? | ? | 26% | -2% | nt
CC(OC(=O)c1cccc([N+](=O)[O-])c1)C(=O)NCc1ccc2c(c1)OCO2 (stereo unspecified) | -4% | -5% | -8% | 9% | -4% | -13% | nt
